Source: PubChem
The list is not random: actives were taken first. Their share in the collection is about 11%.
HTT ATP protect: protects HTT-Q103 PC12 cells, measured by ATP; PC12 HTT-Q103 induced, cytoprotection, ATP luminescence, 40 h; Potency, µM (highest dose often 56.4 µM), without a hit: cytoprotection (ATP increase), most hits filed as activators; hit rate 0.14% among 230,000; AID 1471; also: potency is read from the fitted curve at half-maximal effect; % of control where 0% means no effect; nearly all actives have a fitted effect of over 45% in size
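Stable PC12 Q103-GFP cells in serum-supplemented, phenol red-free DMEM; induction by tebufenozide at 100 nM final; compound dose series; cell viability quantified luminescently from ATP.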
HTT aggregate: mutant huntingtin aggregation inhibition. PC12 HttQ103-GFP aggregates, Acumen cytometry, 40 h. Potency, µM (titrated, usually from 46.1 µM), for inactives: at the top dose activity change, negative = inhibition, hits mostly inhibitors. hit rate 1.1% among 220,000. AID 1688; also: potency is read from the fitted curve at half-maximal effect; % is scaled to controls: 0 for no effect and ±100 for the full control effect; nearly all actives have a fitted effect of over 60% in size
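Aggregate formation scored by laser-scanning cytometer (488 excitation, 500–530 emission) in lysed PC12 cells expressing Q103-GFP after 100 nM tebufenozide induction; library tested in dose series, with ATPLite reagent added in the multiplex.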
PNC assembly inh: blocks assembly of the perinucleolar compartment; activity change (PNC), negative = inhibition, % at 10 µM; AID 2417; PC3M PTB-GFP, PNC prevalence imaging, 16 h; hits give low values; hit rate 3.1% among 140,000;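 active = readout at or below -70, meaning at least 70% loss of cells showing the perinucleolar compartment, a nuclear body marking cancer cells; inconclusive = readout between -30 and a set limit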;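 also: plate controls were DMSO wells for no effect and camptothecin positive control wells for full effect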
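PC3M cells stably expressing PTB-GFP, 750–1000 cells/well, treated 16 h at 37 °C with compound (23 nl of library stock), in duplicate. After paraformaldehyde fixation and Hoechst stain, imaged at 20x; PNC prevalence scored by image analysis.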
HPGD block: HPGD (human) dehydrogenase inhibition. Potency, µM, for inactives: at the highest dose activity change, negative = inhibition, usual class: inhibitors. AID 894. P15428. purified HPGD, NADH fluorescence kinetic, PGE2 substrate. hit rate 4.3% among 150,000; active = well fitted inhibition curve with a large enough effect, not every such curve was filed as active; inconclusive = small, poorly fitted or top-dose-only effect, or another doubt; inactive = no such curve, though single readings can be large or run the other way; also: potency is read from the fitted curve at half-maximal effect; % is scaled to controls: 0 for no effect and ±100 for the full control effect
Target sequence (P15428 whole entry, looked up): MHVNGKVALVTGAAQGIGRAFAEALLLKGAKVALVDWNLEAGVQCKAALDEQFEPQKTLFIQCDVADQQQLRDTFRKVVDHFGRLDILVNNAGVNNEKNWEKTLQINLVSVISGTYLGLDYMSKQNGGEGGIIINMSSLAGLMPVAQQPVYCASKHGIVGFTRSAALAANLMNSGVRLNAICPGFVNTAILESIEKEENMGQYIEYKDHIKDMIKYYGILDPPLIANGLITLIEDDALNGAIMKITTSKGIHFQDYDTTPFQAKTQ
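NADH formation kinetics: reaction with 30 uM PGE2 and 1 mM NAD+ (final), 20 nM enzyme, Tris-HCl pH 8 with Tween 20, after 15 min compound preincubation at room temperature. Fluorescence change, last versus first of five reads.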
ALDH1A1 block: inhibitors of human aldehyde dehydrogenase 1A1. Purified ALDH1A1, NADH fluorescence, propionaldehyde substrate. Potency, µM (top dose mostly 75.3 µM), inactives show at the highest dose activity, negative = inhibition, most hits filed as inhibitors. hit rate 7.3% among 220,000; active = well fitted inhibition curve with a large enough effect, not every such curve was filed as active; inconclusive = small, poorly fitted or top-dose-only effect, or another doubt; inactive = no such curve, though single readings can be large or run the other way;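 also: potency is read from the fitted curve at half-maximal effect; plate controls were no enzyme wells and a reference inhibitor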
RGS12 GoLoco inh: RGS12 GoLoco-Gai1 interaction inhibition; P63096; Gai1:RGS12 GoLoco peptide FP, rhodamine, 10 min; Potency, µM (titrated, usually from 61.6 µM), without a hit: top-dose activity, negative = inhibition, actives largely listed as inhibitors; hit rate 0.44% among 230,000; AID 880; active = well fitted inhibition curve with a large enough effect, not every such curve was filed as active; inactive = no such curve, though single readings can be large or run the other way; also: potency is read from the fitted curve at half-maximal effect; % is scaled to controls: 0 for no effect and ±100 for the full control effect; nearly all actives have a fitted effect of over 30% in size
Target sequence (P63096 whole entry, looked up): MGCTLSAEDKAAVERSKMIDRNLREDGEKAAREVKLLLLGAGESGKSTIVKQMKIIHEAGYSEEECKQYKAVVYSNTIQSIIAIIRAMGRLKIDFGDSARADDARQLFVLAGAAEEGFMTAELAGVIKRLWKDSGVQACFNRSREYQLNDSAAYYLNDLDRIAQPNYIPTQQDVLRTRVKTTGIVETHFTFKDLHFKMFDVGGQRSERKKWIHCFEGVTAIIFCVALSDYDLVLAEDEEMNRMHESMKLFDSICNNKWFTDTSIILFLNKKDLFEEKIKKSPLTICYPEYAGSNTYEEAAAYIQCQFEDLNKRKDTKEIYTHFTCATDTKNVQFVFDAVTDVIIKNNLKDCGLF
Starred values were filed as active, the others as inactive; ? = inconclusive; nt = no result given; [ ] = remark or other dose. Unless noted, calls follow the shape of the dose curve; as a rule, active = well fitted curve in the direction sought with a large enough effect; inconclusive = small, poorly fitted or top-dose-only effect, or another doubt; inactive = no such curve, though single readings can be large; an effect the other way counts as inactive or inconclusive.

SMILES | HTT ATP protect | HTT aggregate | PNC assembly inh | HPGD block | ALDH1A1 block | RGS12 GoLoco inh
O=C(NCCc1c[nH]c2ccccc12)C1CCN(c2nnc(N3CCCC3=O)s2)CC1 | -6% | 1% | -17 | -6% | 0.32µM* | 11%
COc1ccc(-n2c(C)cc(/C=N/Nc3nnc(C)n3N)c2C)cc1 | 5%[10 µM] | -13% | 22 | -19% | 13µM* | -7%
Cn1nnnc1SCCNCc1cc(Cl)ccc1OCc1ccccc1 | 17%[10 µM] | 25µM* | -3 | -4% | 13µM* | 3%
CCS(=O)(=O)N1CCC(C(=O)NCC2CCCO2)CC1 (configuration not stated) | 9% | -4% | ? | -11% | 8% | -8%
CC(C)NS(=O)(=O)c1ccc(OCC(=O)NCCC2=CCCCC2)cc1 | 4% | 2% | -25 | -4% | -15% | 0%
COc1ccc(NC(=S)Nc2ccc(OCc3ccccc3)cc2)cc1OC | 13%[10 µM] | -27% | 80 | -15% | 18µM* | -14%
O=C1CC(N2CCCCC2)C(=O)N1c1ccccc1 (configuration not stated) | -12%[10 µM] | -11% | -100* | -10% | ? | -7%
CN(c1ccc(F)cc1)S(=O)(=O)c1ccc(Cl)c(C(=O)Nc2ccc3c(c2)CCC3)c1 | 23%[10 µM] | -4% | -21 | -20% | -5% | 2%
CCN1C(=O)C(CC(=O)Nc2ccc(OC)cc2)N(Cc2cccnc2)C1=S (configuration not stated) | nt | -4% | 20 | -10% | ? | 8%
COc1ccc(N2C(=O)[C@@H]3[C@H](C2=O)[C@H]2c4ccccc4C=CN2[C@@H]3C(=O)Nc2ccccc2)cc1 | -5% | 10%[1.84 µM] | 22 | -22% | 25µM* | 24%
CN(C)C(=O)CN1CCN(C(=O)CCl)CC1 | 8% | -2% | nt | nt | 2.8µM* | 2%
Cc1nn(C(=O)CCCn2cc([N+](=O)[O-])cn2)c(C)c1Cl | -12% | -6% | nt | nt | ? | -2%
COc1cc(OC)cc(C(=O)NC(=S)N2CCCCCC2)c1 | 1%[10 µM] | -24%[9.22 µM] | nt | nt | 3% | 11%
COc1ccc(Cl)cc1-n1c(C)cc(C(=O)O)c1C | -2%[10 µM] | 8% | -22 | 13µM* | ? | 26%
O=C(CSC1CN(C(c2ccccc2)c2ccccc2)C1)N/N=C/c1ccccc1 | -6%[10 µM] | -3%[9.22 µM] | nt | nt | nt | 4%
CCCCC(c1nnnn1CS(=O)(=O)c1ccc(C)cc1)N1CCN(C)CC1 (configuration not stated) | 17%[10 µM] | 9%[9.22 µM] | nt | nt | -1% | 7%
CCc1nc(SCc2ccc(F)cc2)n[nH]1 | -25% | -24% | nt | nt | 0% | 3%
CC1CCN(C(=O)c2cc3ccccc3o2)CC1 | -51%[0.074 µM] | 0% | -24 | 11µM* | ? | 4%
CC(C)N(C)C(=O)C(=O)c1cccn1-c1cccc(Cl)c1C#N | -22%[1.9 µM] | 11%[9.22 µM] | nt | nt | -3% | 4%
CC1CCCCN1C(=S)Nc1ccc(OC(F)F)cc1 (configuration not stated) | 26%[1.9 µM] | 9% | ? | 3% | -8% | 6%
CN(C(=O)COC(=O)c1cc(S(=O)(=O)N2CCOCC2)c(Cl)cc1Cl)C1CCS(=O)(=O)C1 (configuration not stated) | -6% | 16%[9.22 µM] | nt | nt | -1% | 7%
Fc1ccc(-c2csc(=S)[nH]2)cc1 | -17% | 3% | nt | nt | 3.5µM* | -15%
O=C(N/N=C/c1ccc(N2CCOCC2)cc1)C1COc2ccccc2O1 (configuration not stated) | -34% | -13% | nt | nt | ? | 0%
O=C1NC(=S)S/C1=C\c1ccc(SCc2ccco2)o1 | 14%[10 µM] | 8% | -27 | 7.1µM* | 0.89µM* | 73%
CCOc1ccc(NC(=O)C(C)Oc2ccccc2C(=O)Nc2cccc(Cl)c2Cl)cc1 (configuration not stated) | -26% | -5% | -110* | 0% | -4% | 7%
SMILES | HTT ATP protect | HTT aggregate | PNC assembly inh | HPGD block | ALDH1A1 block | RGS12 GoLoco inh
CN(Cc1ccccc1)C(=O)CSc1nc2ccccc2c(=O)n1Cc1ccco1 | -3% | ? | ? | -26% | 7.9µM* | 2%
COc1ccc(C(C)=O)cc1COC(=O)CNC(=O)c1ccc(Cl)cc1 | 8%[10 µM] | -3% | -15 | 16µM* | -1% | 16%
COC(=O)COc1ccc(S(=O)(=O)NCCC2=CCCCC2)cc1C | 7%[0.074 µM] | -2% | -11 | -1% | -6% | 3%
COC(=O)C/C=C\[C@@H](C)[C@@H](/C=N\OC[C@@H]1O[C@H](c2ccccc2)C=C[C@@H]1Oc1ccc(OC)cc1)OC | -14%[10 µM] | nt | nt | nt | -10%[13.5 µM] | nt
COn1c(SC(C)C)nc2ccccc2c1=O | -8% | 6% | 19 | -13% | 3% | 18%
CCOC(=O)C(CSCC(=O)c1ccc(Cl)cc1Cl)NC(=O)OC(C)(C)C (configuration not stated) | 9% | 30% | -5 | ? | 7.9µM* | 3%
CC(=O)c1ccc(N2CCN(C(=O)c3cc4c(s3)CCCC4)CC2)cc1 | nt | -26% | nt | nt | 22µM* | 6%
COC(=O)/C(=N/Nc1ccccc1C)Sc1nnc(C(O)c2ccccc2)n1-c1ccccc1 (configuration not stated) | -40%[10 µM] | 20% | -7 | 32µM* | -5% | -12%
CCN1C(=O)c2cccc3c(S(=O)(=O)NCc4cccnc4)ccc1c23 | -35% | 27% | -2 | -25% | ? | -3%
COc1ccc(CCN2C(=O)C3C4CC(C5C(C(N)=O)=NOC45)C3C2=O)cc1OC (configuration not stated) | 3% | -3% | 59 | -9% | ? | -52%
COc1ccccc1NC(=O)c1c(NC(=O)CCC(=O)O)sc2c1CCCCC2 | -1%[10 µM] | 0%[9.22 µM] | nt | nt | 22µM* | 6%
CC(C)[C@H](NC(=O)c1ccccc1)C(=O)OCC(=O)NCc1ccc(F)cc1 | 29% | -6% | nt | nt | -5% | 12%
COc1ccc(S(=O)(=O)N2CCC(O)(c3cccnc3)CC2)cc1OC | -21% | 0% | nt | nt | -1% | -1%
CC(=O)N1CCC[C@@]2(CCN(c3ccncc3)C2)C1 | 26% | nt | nt | -1% | -5% | 0%
CCOc1cc(CNc2ccc(N3CCOCC3)cc2)cc(Br)c1OCC | nt | 6% | -113* | -7% | ? | -14%
c1ccc2sc(SN3CCOCC3)nc2c1 | 3% | 16% | ? | 14µM* | 4µM* | -22%
COc1ccc(NC(=O)c2cncc(Br)c2)cc1S(=O)(=O)N1CCCCC1 | -17%[0.074 µM] | -28% | ? | 2% | -2% | 0%
O=C(NCc1cccs1)C1CC(=O)N(c2ccc(F)cc2)C1 (configuration not stated) | -6% | -2% | ? | -9% | -3% | 4%
